Test results reported in PubChem BioAssay (NCI).
Compounds without any hit were thinned out: in the full panel of roughly 83,000, 20% have a hit.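 Interpretation: 100, growth as untreated; towards 0, rising growth inhibition; 0, no net growth; 0 to -100, cell death. Compounds scoring below 10 were considered active.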 Calls of active or inactive are those of the source.

These compounds were tested on MDA-MB-468 breast (assay: NCI-60 one-dose screen, 48 h (100 = growth as untreated, 0 = no growth, -100 = all killed)). Details: 10 µM unless noted.

Structure (SMILES) | growth
Cc1cc2c(cc1[N+](=O)[O-])NC(CNC(C)C)CC2 (stereo not given) | 83.3% (inactive)
C=C1C(=O)O[C@H]2[C@H]1CC/C(COC(=O)CSCCSCC(=O)OC/C1=C/CC[C@@]3(C)O[C@H]3[C@H]3OC(=O)C(=C)[C@@H]3CC1)=C\CC[C@@]1(C)O[C@@H]21 | -44.7% (active)
CC1=C(C(=O)Nc2ccc(F)cc2)C(c2ccc(C)cc2)C2=C(CC(C)(C)CC2=O)N1 (stereo not given) | 84.7% (inactive)
O=C(CCCCCCN1CC(=O)N2[C@H](c3ccc(Br)cc3)c3[nH]c4ccccc4c3C[C@@H]2C1=O)NO | 33.9% (inactive)
Cn1ccnc1C(=O)/C=C/C=C/c1ccc(C(=O)Nc2ccc(F)cc2)cc1 | 35.3% (inactive)
C=CCn1c(SCC(=O)Nc2ccc(C(=O)/C=C/c3cc(OC)c(OC)c(OC)c3)cc2)nnc1-c1cc(OC)c(OC)c(OC)c1 | 26.1% (inactive)
COc1ccccc1/C=C/C(=O)c1nnn(-c2ccc(C(=O)O)cc2)c1C | 74.5% (inactive)
C=C1C(=O)O[C@H]2[C@H]1CC/C(C=Nc1ccc(C(F)(F)F)cc1N)=C\CC[C@@]1(C)O[C@@H]21 | 1.92% (active)
CSc1nc(S(C)(=O)=O)nc2[nH]c(=O)[nH]c12 | 103% (inactive)
Cc1cc(Cl)cc(CN(Cc2ccccc2)Cc2c(O)ccc3ccccc23)c1O | 102% (inactive)
CC(C)c1ccc2c(c1)CCC1C2CCCC1(C)NCc1ccccc1 (stereo not given) | -44.5% (active)
COC(=O)c1nc(-c2ccccc2)oc1S(=O)(=O)NCC(c1ccc(Cl)cc1)N1CCOCC1 (stereo not given) | 29.9% (inactive)
O=S(=O)(Nc1ccc(I)cc1F)c1ccc(-c2cnc(C3CC3)o2)cc1 | -9.07% (active)
COc1cccc(C(Cc2ccccc2)Nc2ccccc2)c1OC (stereo not given) | 111% (inactive)
CN1CCN(c2nc(-c3csc(-c4ccccc4)n3)cc3ccccc23)CC1 | -71.9% (active)
FC(F)(F)c1cc(N2CCCCC2)nc(NCCCNc2ccnc3cc(Cl)ccc23)n1 | 1.13% (active)
COc1cccc(C(c2cc3c(cc2O)OCO3)N2CCOCC2)c1OC (stereo not given) | 90.6% (inactive)
CS(=O)(=O)c1ccc(/C(=N/N=C(N)N)c2ccc(F)cc2)cc1 | -5.12% (active)
CS(=O)(=O)Nc1ccc(C(=O)NC(C(=O)NO)c2ccc(-c3cccc(F)c3)cc2)cc1 (stereo not given) | 95% (inactive)
COc1ccc2cnc(N)c(C#Cc3cc(C(=O)Nc4ccc(CN5CCN(C)CC5)c(C(F)(F)F)c4)cnc3C)c2c1 | 91.2% (inactive)

Structure (SMILES) | growth
Brc1ccc(Br)nn1 | -85.5% (active)
Cc1cc(N2CCOCC2)nc(N(CCNc2ccnc3cc(Cl)ccc23)Cc2cccs2)n1 | -15.2% (active)
Cn1cc(-c2nc(-c3c[nH]c4ncccc34)cs2)c2cc(Br)ccc21 | 5.22% (active)
C=CCCCCOc1ccccc1-c1cnc(OCCCCC=C)n1C | 25.5% (inactive)
CCOC(=O)c1cc2cccc(OC)c2oc1=O | 108% (inactive)
CCOC(=O)CCC(=O)P(=O)(O)O | 114% (inactive)
Nc1c(Cl)cc(/C=C2\C=Cc3ccccc32)cc1Cl | 97.9% (inactive)
Cc1cc(C#Cc2ccccc2)ccc1-n1c(/C=C/c2cc(O)ccc2O)nc2ccccc2c1=O | -36.5% (active)
OCCN1CCCN(CCCN2c3ccccc3Sc3ccc(C(F)(F)F)cc32)CC1 | 39.6% (inactive)
O=C(NNc1nc2cc(F)ccc2n2c(CN3CC4CNCC4C3)ccc12)c1cnccn1 (stereo not given) | 3.88% (active)
Cc1[nH]nc2ncc(C#Cc3cncc(C(=O)Nc4ccc(CN5CCN(C)CC5)c(C(F)(F)F)c4)c3)cc12 | 26.1% (inactive)
O=c1[nH]c(=S)[nH]n1C(=S)n1[nH]c(=S)[nH]c1=O | 92.5% (inactive)
CCc1ccc(-c2ccc(=O)n(-c3ccc(S(N)(=O)=O)cc3)n2)cc1 | 7.89% (active)
N/C(=N\C(N)=N\c1nc2ccccc2s1)c1ccnc(Cl)c1 | 51.9% (inactive)
COc1ccc(/C(=N\NC(N)=S)c2ccc(Cl)cc2)cc1OC | 15.9% (inactive)
Cc1ccccc1Nc1cc(O)c2c(=O)cc(-c3ccccc3)oc2c1 | -2.12% (active)
COc1cc(C2CC(=O)Nc3c2c(C)nn3-c2nc3ccccc3[nH]2)cc2c1OCC(=O)N2 (stereo not given) | 57.1% (inactive)
Fc1ccc(-c2nnc(-c3c(-c4ccc(F)cc4)nc4ccccn34)o2)cc1 | 92.5% (inactive)
CC(=O)Nc1cc(N2CCOCC2)c2nc(NC(=O)c3[nH]c(C)c(Cl)c3Cl)sc2c1 | 47.7% (inactive)
Cn1c(-c2nonc2NC(=O)c2ccc(F)cc2)nc2ccccc21 | 99.5% (inactive)
